{"source": "PubChem BioAssay (EPA / NIEHS)", "key": {"[1]": {"molecular_target": "human Phosphodiesterase 4A1 (PDE4A1), PDE4A (gene 5141) (UniProt P27815)", "assay": "NVS_ENZ_hPDE4A1: NovaScreen (NVS) Enzymatic Assay for human Phosphodiesterase 4A1 (PDE4A1) (AID 2283191)", "outline": "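Fluorescent substrate turnover by recombinant PDE4A1 read after 1 h by mobility-shift separation. Primary duplicate screen at 25 uM; hits retested in concentration series with a 50 uM maximum, relative to DMSO.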"}, "[2]": {"molecular_target": "human Phosphodiesterase 5 (PDE5), PDE5A (gene 8654) (UniProt O76074)", "assay": "NVS_ENZ_hPDE5: NovaScreen (NVS) Enzymatic Assay for human Phosphodiesterase 5 (PDE5) (AID 2283194)", "outline": "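Screening began in duplicate at 25 uM, with actives taken into concentration-response. Enzyme activity of recombinant PDE5 toward its substrate was measured at 1 h by fluorescence mobility-shift detection, relative to DMSO controls.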"}, "[3]": {"molecular_target": "Tyrosine-protein phosphatase non-receptor type 14 (Homo sapiens) (UniProt Q15678)", "sequence (Q15678 whole entry, looked up)": "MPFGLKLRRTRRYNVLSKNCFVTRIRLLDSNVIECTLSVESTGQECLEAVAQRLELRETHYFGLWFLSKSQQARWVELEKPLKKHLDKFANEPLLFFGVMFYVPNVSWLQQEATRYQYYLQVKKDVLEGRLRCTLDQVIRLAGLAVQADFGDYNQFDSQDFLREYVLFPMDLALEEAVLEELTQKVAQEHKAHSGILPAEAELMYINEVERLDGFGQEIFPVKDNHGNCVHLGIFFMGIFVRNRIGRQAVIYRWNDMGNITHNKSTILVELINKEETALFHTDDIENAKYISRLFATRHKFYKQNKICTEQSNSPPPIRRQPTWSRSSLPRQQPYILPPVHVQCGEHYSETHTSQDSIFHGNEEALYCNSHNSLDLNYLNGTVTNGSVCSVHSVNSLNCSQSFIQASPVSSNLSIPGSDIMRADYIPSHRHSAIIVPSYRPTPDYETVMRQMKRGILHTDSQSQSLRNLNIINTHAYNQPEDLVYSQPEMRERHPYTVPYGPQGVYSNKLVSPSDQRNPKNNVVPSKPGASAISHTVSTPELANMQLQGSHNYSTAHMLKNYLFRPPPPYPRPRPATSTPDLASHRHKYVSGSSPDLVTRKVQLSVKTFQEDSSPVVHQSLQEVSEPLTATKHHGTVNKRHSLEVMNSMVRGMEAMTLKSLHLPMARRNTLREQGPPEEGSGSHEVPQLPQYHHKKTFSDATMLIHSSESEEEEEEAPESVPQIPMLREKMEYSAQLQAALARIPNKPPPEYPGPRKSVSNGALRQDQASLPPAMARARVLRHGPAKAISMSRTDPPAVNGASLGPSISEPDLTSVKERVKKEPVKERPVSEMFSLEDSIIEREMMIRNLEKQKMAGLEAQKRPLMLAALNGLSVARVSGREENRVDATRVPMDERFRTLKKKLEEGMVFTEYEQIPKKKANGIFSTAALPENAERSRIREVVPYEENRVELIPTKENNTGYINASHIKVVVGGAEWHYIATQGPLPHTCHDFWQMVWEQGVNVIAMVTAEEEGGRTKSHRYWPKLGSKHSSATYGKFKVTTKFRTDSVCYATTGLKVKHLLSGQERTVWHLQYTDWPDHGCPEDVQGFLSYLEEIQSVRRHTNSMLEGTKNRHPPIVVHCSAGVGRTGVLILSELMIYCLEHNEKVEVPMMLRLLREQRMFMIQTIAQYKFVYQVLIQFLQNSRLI", "assay": "NVS_ENZ_hPTPN14: NovaScreen (NVS) Enzymatic Assay for human Protein Tyrosine Phosphatase Non-receptor Type 14 (PTPN14) (AID 2283206)", "outline": "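Fluorescent substrate turnover by recombinant human PTPN14 was measured 0.5 h after compound addition, with substrate and product separated by mobility shift. Single-point screening at 25 uM, then concentration-response up to 50 uM for chemicals meeting threshold (e.g., 30% inhibition).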"}, "[4]": {"molecular_target": "human SRC Proto-Oncogene, Non-receptor Tyrosine Kinase (SRC), SRC (gene 6714) (UniProt P12931)", "sequence (P12931 whole entry, looked up)": "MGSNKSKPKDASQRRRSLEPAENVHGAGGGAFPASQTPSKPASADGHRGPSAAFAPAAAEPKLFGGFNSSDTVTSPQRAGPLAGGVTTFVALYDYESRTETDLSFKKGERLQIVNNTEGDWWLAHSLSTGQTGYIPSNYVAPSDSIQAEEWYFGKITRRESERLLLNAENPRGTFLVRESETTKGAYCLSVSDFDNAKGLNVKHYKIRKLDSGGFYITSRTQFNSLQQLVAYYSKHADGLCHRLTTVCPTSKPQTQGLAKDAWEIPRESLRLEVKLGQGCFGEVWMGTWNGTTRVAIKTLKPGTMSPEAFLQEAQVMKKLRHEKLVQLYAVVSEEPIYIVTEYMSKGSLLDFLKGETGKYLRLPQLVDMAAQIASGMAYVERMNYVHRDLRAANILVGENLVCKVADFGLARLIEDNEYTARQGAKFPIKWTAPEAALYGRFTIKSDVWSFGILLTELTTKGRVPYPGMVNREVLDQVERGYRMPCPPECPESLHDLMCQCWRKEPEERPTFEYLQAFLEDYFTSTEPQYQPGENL", "assay": "NVS_ENZ_hSRC: NovaScreen (NVS) Enzymatic Assay for human SRC Proto-Oncogene, Non-receptor Tyrosine Kinase (SRC) (AID 2283223)", "outline": "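Compounds passing 30% inhibition at 25 uM (duplicate) were titrated to a top concentration of 50 uM. Enzyme activity read by fluorescence with mobility-shift substrate/product separation after 1 h; DMSO baseline.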"}, "[5]": {"test_system": "bovine Histamine 1 Receptor (H1), gene 281231", "assay": "NVS_GPCR_bH1: NovaScreen (NVS) G Protein-Coupled Receptor Assay for bovine Histamine 1 Receptor (H1) (AID 2283246)", "outline": "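Hits from a 25 uM duplicate primary screen were retested in concentration series (top 50 uM); binding measured as scintillation-counted displacement of radioligand from bovine cerebellar membranes after 1 h, normalised to DMSO.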"}, "[6]": {"molecular_target": "rat Glutamate Metabotropic Receptor 5 (MGluR5), Grm5 (gene 24418) (UniProt P31424)", "sequence (P31424 whole entry, looked up)": "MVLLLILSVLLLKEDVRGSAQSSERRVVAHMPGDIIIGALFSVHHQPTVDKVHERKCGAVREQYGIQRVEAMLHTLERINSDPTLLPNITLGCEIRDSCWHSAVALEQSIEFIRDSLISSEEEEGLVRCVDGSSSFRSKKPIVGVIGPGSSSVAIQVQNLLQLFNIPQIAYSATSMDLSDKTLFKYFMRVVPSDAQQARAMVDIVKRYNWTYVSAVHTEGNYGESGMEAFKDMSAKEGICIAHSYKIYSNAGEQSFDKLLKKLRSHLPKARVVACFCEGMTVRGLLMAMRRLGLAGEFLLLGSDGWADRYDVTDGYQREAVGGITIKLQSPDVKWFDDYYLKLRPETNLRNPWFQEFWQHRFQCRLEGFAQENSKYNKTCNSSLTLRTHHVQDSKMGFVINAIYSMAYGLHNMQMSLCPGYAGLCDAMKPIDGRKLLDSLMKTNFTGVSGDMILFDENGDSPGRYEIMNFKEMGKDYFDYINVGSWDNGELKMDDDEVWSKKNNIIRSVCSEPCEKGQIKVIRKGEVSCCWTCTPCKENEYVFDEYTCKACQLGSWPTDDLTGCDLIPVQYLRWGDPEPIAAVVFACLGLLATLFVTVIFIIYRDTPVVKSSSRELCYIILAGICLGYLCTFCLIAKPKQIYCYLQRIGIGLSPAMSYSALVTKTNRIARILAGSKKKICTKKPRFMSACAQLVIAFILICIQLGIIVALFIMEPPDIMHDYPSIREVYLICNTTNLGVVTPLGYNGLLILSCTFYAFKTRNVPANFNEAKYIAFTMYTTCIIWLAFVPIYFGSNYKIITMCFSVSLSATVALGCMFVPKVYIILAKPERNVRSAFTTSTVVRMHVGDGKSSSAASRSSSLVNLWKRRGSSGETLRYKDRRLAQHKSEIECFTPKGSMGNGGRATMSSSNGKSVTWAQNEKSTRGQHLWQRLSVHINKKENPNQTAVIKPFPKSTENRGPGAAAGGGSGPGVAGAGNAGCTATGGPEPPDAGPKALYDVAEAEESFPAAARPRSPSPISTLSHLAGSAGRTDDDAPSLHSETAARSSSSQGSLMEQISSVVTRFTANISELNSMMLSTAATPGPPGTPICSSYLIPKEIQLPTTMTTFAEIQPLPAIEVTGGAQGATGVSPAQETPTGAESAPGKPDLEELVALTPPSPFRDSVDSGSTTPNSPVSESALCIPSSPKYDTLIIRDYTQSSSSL", "assay": "NVS_GPCR_rmMGluR5: NovaScreen (NVS) G Protein-Coupled Receptor Assay for rat Glutamate Metabotropic Receptor 5 (MGluR5) (AID 2283307)", "outline": "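Compounds first screened in duplicate at 25 uM, then in concentration series up to 50 uM if over threshold. Radioligand displacement on rat whole-brain membranes, filtration and scintillation counting after 1.5 h; binding loss relative to DMSO.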"}, "[7]": {"molecular_target": "rat Oxytocin Receptor (OXT), Oxtr (gene 25342) (UniProt P70536)", "sequence (P70536 whole entry, looked up)": "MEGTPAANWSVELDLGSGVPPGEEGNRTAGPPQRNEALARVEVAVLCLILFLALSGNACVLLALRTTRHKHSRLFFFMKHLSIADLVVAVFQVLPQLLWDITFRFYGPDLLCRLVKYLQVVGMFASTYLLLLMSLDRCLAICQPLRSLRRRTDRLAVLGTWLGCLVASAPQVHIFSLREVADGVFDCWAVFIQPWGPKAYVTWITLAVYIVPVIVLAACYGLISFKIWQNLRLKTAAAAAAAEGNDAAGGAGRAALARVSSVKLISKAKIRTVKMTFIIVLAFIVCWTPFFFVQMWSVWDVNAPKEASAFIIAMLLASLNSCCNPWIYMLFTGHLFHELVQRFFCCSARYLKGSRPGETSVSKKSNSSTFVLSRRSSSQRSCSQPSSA", "assay": "NVS_GPCR_rOXT: NovaScreen (NVS) G Protein-Coupled Receptor Assay for rat Oxytocin Receptor (OXT) (AID 2283330)", "outline": "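Binding to rat uterine membrane receptor was followed by scintillation counting of filter-trapped radioligand after 1 h. A 25 uM duplicate single-point screen preceded concentration series with a top of 50 uM. Signal loss was analysed relative to DMSO.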"}, "[8]": {"molecular_target": "Norway rat Vesicular Monoamine Transporter (VMAT2), neurotransmitter transporter, Slc18a2 (gene 25549) (UniProt Q01827)", "sequence (Q01827 whole entry, looked up)": "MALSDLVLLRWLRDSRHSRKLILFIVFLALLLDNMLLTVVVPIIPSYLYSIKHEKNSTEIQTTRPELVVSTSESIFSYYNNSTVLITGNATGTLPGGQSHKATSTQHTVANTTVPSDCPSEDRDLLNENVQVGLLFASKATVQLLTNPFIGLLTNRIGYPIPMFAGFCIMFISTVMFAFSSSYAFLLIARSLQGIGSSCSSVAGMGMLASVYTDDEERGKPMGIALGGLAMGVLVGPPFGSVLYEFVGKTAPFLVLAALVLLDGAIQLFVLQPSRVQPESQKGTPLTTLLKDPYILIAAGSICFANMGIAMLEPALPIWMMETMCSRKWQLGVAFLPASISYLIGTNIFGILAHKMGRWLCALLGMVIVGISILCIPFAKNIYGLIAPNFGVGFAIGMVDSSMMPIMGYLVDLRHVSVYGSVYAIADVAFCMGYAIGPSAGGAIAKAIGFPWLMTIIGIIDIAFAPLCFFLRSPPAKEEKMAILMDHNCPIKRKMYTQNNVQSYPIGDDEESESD", "assay": "NVS_TR_rVMAT2: NovaScreen (NVS) Transporter Assay for Norway rat Vesicular Monoamine Transporter (VMAT2), neurotransmitter transporter (AID 2283376)", "outline": "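Using rat forebrain membranes, specific radioligand binding to VMAT2 was measured by filtration and scintillation counting after 1 hour. Chemicals screened at 25 uM in duplicate, actives retested in concentration series, DMSO baseline.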"}, "[9]": {"molecular_target": "human Neurokinin, NK2 Receptor, TACR2 (gene 6865) (UniProt P21452)", "sequence (P21452 whole entry, looked up)": "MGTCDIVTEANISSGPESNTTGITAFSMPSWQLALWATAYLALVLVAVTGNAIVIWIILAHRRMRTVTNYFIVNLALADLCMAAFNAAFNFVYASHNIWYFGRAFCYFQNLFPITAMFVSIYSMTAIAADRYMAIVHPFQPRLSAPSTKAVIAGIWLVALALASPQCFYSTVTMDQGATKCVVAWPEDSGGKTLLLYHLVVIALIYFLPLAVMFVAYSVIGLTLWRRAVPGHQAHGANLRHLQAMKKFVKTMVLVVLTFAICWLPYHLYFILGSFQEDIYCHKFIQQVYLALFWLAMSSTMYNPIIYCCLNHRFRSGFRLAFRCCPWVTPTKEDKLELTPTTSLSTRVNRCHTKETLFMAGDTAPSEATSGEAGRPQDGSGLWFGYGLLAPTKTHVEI", "assay": "NVS_GPCR_hNK2: NovaScreen (NVS) G Protein-Coupled Receptor Assay for human Neurokinin, NK2 Receptor (AID 2283278)", "outline": "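Filter-based scintillation counting measured radioligand bound to receptor extracted from CHO cells, 4 hours after compound addition. Chemicals screened first at 25 uM in duplicate, with actives retested in concentration series relative to DMSO.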"}, "[10]": {"molecular_target": "human Opioid Receptor Mu (Opiate Mu), OPRM1 (gene 4988) (UniProt P35372)", "assay": "NVS_GPCR_hOpiate_mu: NovaScreen (NVS) G Protein-Coupled Receptor Assay for human Opioid Receptor Mu (Opiate Mu) (AID 2283290)", "outline": "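CHO-derived receptor protein, cell-free; radioligand displacement, filtration + scintillation counting, read at 2.5 h. DMSO = negative control/baseline. Primary: 25 uM single conc, duplicate; secondary: concentration series.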"}, "[11]": {"assay": "CCTE_Deisenroth_H295R-HTRF_384WELL_ESTRADIOL: CCTE's H295R-HTRF Assay Evaluation of Estradiol Concentration, Deisenroth Lab (AID 2284361; active = hit-call score of the fitted dose curve at least 0.9, where 1 is the maximum; inactive = score below 0.9)", "settings": "actives raise or lower the signal", "outline": "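Estradiol secreted into medium by H295R adrenocortical cells, quantified by HTRF after 48 h dosing over a nine-point 0.001 - 100 uM final range; gain or loss versus DMSO. Parallel ATP-luminescence viability readout; n=5 experiments.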"}, "[12]": {"assay": "CCTE_Deisenroth_H295R-HTRF_384WELL_TESTOSTERONE: CCTE's H295R-HTRF Assay Evaluation of Testosterone Concentration, Deisenroth Lab (AID 2284373; active = hit-call score of the fitted dose curve at least 0.9, where 1 is the maximum; inactive = score below 0.9)", "settings": "actives raise or lower the signal", "outline": "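H295R cells were acclimated 24 h, then exposed 48 h to nine concentrations (0.001–100 uM final) in technical triplicate, n=5. Testosterone in conditioned medium was measured by HTRF (em 620/665 nm). Fitting was bidirectional versus DMSO; CellTiter-Glo viability ran on the same plates.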"}, "[13]": {"assay": "CCTE_Deisenroth_H295R-HTRF_384WELL_CTOX: Cytotoxicity Assessment in CCTE's H295R-HTRF Assay, Deisenroth Lab (AID 2284380)", "outline": "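Luminescent ATP viability readout (CellTiter-Glo 2.0), multiplexed on plates used for hormone sampling, after 48 h chemical exposure. Human H295R cells; final concentrations 0.001–100 uM in nine steps, technical triplicates, five experiments; DMSO baseline.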"}, "[14]": {"molecular_target": "rat Neonicotinoid receptor (NNR), Chrna7 (gene 25302) (UniProt Q05941)", "sequence (Q05941 whole entry, looked up)": "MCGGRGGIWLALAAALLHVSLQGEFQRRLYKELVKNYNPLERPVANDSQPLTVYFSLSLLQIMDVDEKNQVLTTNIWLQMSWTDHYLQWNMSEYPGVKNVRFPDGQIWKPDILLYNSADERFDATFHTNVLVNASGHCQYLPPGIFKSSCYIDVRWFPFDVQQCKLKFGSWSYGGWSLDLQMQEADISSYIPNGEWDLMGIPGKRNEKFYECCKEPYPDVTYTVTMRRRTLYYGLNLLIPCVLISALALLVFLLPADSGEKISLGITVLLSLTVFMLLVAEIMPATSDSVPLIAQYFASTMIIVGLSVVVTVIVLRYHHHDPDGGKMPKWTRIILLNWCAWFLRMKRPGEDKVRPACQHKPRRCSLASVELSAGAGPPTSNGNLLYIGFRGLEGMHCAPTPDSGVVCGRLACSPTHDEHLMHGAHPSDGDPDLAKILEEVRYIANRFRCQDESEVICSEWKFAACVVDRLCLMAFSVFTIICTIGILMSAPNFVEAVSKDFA", "assay": "NVS_LGIC_rNNR_BungSens: NovaScreen (NVS) Ligand-Gated Ion Channel Assay for rat Neonicotinoid receptor (NNR) (AID 2283315)", "outline": "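Rat cortical membrane preparation incubated 2.5 h with tritiated or iodinated radioligand and test chemical. Bound radioactivity was filtered and counted by scintillation, and displacement was analysed against DMSO.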"}, "[15]": {"assay": "CCTE_Shafer_MEA_dev_network_spike_number: CCTE's Neural Network Formation Assay for Number of Network Spikes, Shafer Lab (AID 2284048; active = hit-call score of the fitted dose curve at least 0.9, where 1 is the maximum; inactive = score below 0.9;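 also: synchronized bursts across electrodes counted on days 5 7 9 12 and integrated as AUC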)", "outline": "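Number of network spikes (coordinated firing across electrodes) recorded on days 5, 7, 9 and 12 and summarised as area under the curve. Rat cortical cultures on MEA, continuous compound exposure with full medium/treatment exchange at DIV 5 and 9.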"}, "[16]": {"assay": "IUF_NPC5_oligodendrocyte_differentiation_120hr: Leibniz Research Institute for Environmental Medicine (IUF) 120-hour Oligodendrocyte Differentiation Assay (NPC5) (AID 2284304);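 also: primary human fetal neural progenitor spheres plated to migrate and differentiate; share of O4-positive cells among Hoechst nuclei found by CNN image analysis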", "outline": "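After plating on poly-D-lysine/laminin, fetal-derived hNPC spheres differentiated for 120 h at 37C in compound-containing N2 medium, refreshed by half on day 3. O4 immunostaining over Hoechst nuclei in the migration zone gave oligodendrocyte percentage relative to DMSO.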"}, "[17]": {"assay": "TAMU_PeakParms_SingleDonor1434_Asystole: Texas A&M University (TAMU) 1.5-hr Human Induced Pluripotent Stem Cell (iPSC)-derived Cardiomyocytes Calcium (Ca+2) Flux Assay for Cardiotoxicity: Asystole (quiescence of beating) (AID 2284328)", "outline": "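Average Ca2+-flux peak frequency (beats/s) was recorded in single-donor iPSC-derived cardiomyocytes after 90 min exposure (0.2–100 uM final, 0.5% DMSO). Asystole POD set as EC95 against DMSO, no preprocessing.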"}}, "note": "Results filed as inconclusive are left out. Activity calls are given as the source filed them. The calls were made as follows, unless noted: active = hit-call score of the fitted dose curve at least 0.9, where 1 is the maximum; inconclusive = response in the unintended direction; inactive = score below 0.9."}
{"smiles": "N#CCCCCC#N", "values": [{"measurement": "outcome", "setting": "[1]", "result": "inactive"}, {"measurement": "outcome", "setting": "[2]", "result": "inactive"}, {"measurement": "outcome", "setting": "[3]", "result": "inactive"}, {"measurement": "outcome", "setting": "[4]", "result": "inactive"}, {"measurement": "outcome", "setting": "[5]", "result": "inactive"}, {"measurement": "outcome", "setting": "[6]", "result": "inactive"}, {"measurement": "outcome", "setting": "[7]", "result": "inactive"}, {"measurement": "outcome", "setting": "[8]", "result": "inactive"}]}
{"smiles": "O=C1C(Cl)=C(Cl)C(=O)C(Cl)=C1Cl", "values": [{"measurement": "AC50", "setting": "[9]", "result": "1.07 µM (active)"}, {"measurement": "AC50", "setting": "[10]", "result": "4.48 µM (active)"}]}
{"smiles": "C[C@]12CC[C@H]3[C@@H](CC[C@@]45O[C@@H]4C(O)=C(C#N)C[C@]35C)[C@@H]1CC[C@@H]2O", "values": [{"measurement": "AC50", "setting": "[11]", "result": "3.06 µM (active)"}, {"measurement": "AC50", "setting": "[12]", "result": "19 µM (active)"}, {"measurement": "outcome", "setting": "[13]", "result": "inactive"}]}
{"smiles": "CCc1cc(C)cc(CC)c1-c1c(OC(=O)C(C)(C)C)n2n(c1=O)CCOCC2", "values": [{"measurement": "AC50", "setting": "[14]", "result": "6.11 µM (active)"}]}
{"smiles": "CC(C)CCCCCCCOP(=O)(Oc1ccccc1)Oc1ccccc1", "values": [{"measurement": "outcome", "setting": "[15]", "result": "inactive"}, {"measurement": "AC50", "setting": "[16]", "result": "5.15 µM (active)"}, {"measurement": "outcome", "setting": "[17]", "result": "inactive"}]}
